In PubChem BioAssay (NCI):
About 83,000 compounds went through this panel and 20% of them were active in at least one assay; those are over-represented in the sample as a whole.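 Percent growth is the endpoint: 0 to 100 indicates growth inhibition (40 means 60% inhibition), 0 means no net growth, and negative values indicate cell death.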 Calls of active or inactive are those of the source. Rule for the calls: active = growth percent below 10; inactive = the rest.

How the values were obtained:
Assay in all cases: NCI-60 one-dose screen, 48 h (100 = growth as untreated, 0 = no growth, -100 = all killed)
Details in all cases: 10 µM unless noted
HCT-15 colon = test system: HCT-15 colon
HT29 colon = test system: HT29 colon
SNB-75 CNS = test system: SNB-75 CNS
SNB-19 CNS = test system: SNB-19 CNS
U251 CNS = test system: U251 CNS
PC-3 prostate = test system: PC-3 prostate
SK-MEL-5 melanoma = test system: SK-MEL-5 melanoma
UACC-62 melanoma = test system: UACC-62 melanoma
LOX IMVI melanoma = test system: LOX IMVI melanoma
SK-MEL-28 melanoma = test system: SK-MEL-28 melanoma
SK-MEL-2 melanoma = test system: SK-MEL-2 melanoma
EKVX NSCLC = test system: EKVX NSCLC
SN12C renal = test system: SN12C renal
UO-31 renal = test system: UO-31 renal
TK-10 renal = test system: TK-10 renal
ACHN renal = test system: ACHN renal
CAKI-1 renal = test system: CAKI-1 renal
CCRF-CEM leukemia = test system: CCRF-CEM leukemia
MOLT-4 leukemia = test system: MOLT-4 leukemia

Measured: growth

O=C(/C=C(/C=C/c1csc2ccccc12)OB(F)F)/C=C/c1csc2ccccc12
inactive: HCT-15 colon 11.4% | HT29 colon 15.7% | SNB-75 CNS 16.5% | SNB-19 CNS 48.2% | U251 CNS 17.1% | PC-3 prostate 20.3% | SK-MEL-5 melanoma 31.5% | SK-MEL-2 melanoma 73.1% | EKVX NSCLC 23.7% | TK-10 renal 23.7% | CAKI-1 renal 10.1%
active: UACC-62 melanoma 6.2% | LOX IMVI melanoma -3.05% | SK-MEL-28 melanoma 4.8% | SN12C renal -9.88% | UO-31 renal -5.1% | ACHN renal 7.13% | CCRF-CEM leukemia -20.5% | MOLT-4 leukemia -18.6%

CCCCNC(=O)Oc1ccc(/C(=C(\C)c2ccccc2)c2ccc(OCCN3CCCCC3)cc2)cc1
active: HCT-15 colon 9.66% | HT29 colon 0.947%
inactive: SNB-75 CNS 84.6% | SNB-19 CNS 71.5% | U251 CNS 50.7% | PC-3 prostate 55.3% | SK-MEL-5 melanoma 68.9% | UACC-62 melanoma 41.8% | LOX IMVI melanoma 62% | SK-MEL-28 melanoma 46.7% | SK-MEL-2 melanoma 72.7% | EKVX NSCLC 76.2% | SN12C renal 70.7% | UO-31 renal 40.4% | TK-10 renal 85.3% | ACHN renal 90.1% | CAKI-1 renal 46.9% | CCRF-CEM leukemia 66.3% | MOLT-4 leukemia 53.8%

COc1cc(/C(C)=C(\c2ccc(Cl)cc2)c2ccc(OCCN(C)C)cc2)ccc1F
active: HT29 colon 5.91%
inactive: HCT-15 colon 18.1% | SNB-75 CNS 65.4% | SNB-19 CNS 87.7% | U251 CNS 44.3% | PC-3 prostate 58.1% | SK-MEL-5 melanoma 44.2% | UACC-62 melanoma 50.3% | LOX IMVI melanoma 38.3% | SK-MEL-28 melanoma 64.5% | SK-MEL-2 melanoma 104% | EKVX NSCLC 81.2% | SN12C renal 73.8% | UO-31 renal 47.5% | TK-10 renal 72.1% | ACHN renal 87.4% | CAKI-1 renal 62.7% | CCRF-CEM leukemia 49.5% | MOLT-4 leukemia 42.4%

COc1ccc(C(=O)c2cc(C)c(OC)c(C)c2)c(OC)c1N(C(=O)CCl)C(=O)CCl
active: HCT-15 colon 4.71% | HT29 colon 3.24% | SK-MEL-5 melanoma -9.39% | CCRF-CEM leukemia 8.61%
inactive: SNB-75 CNS 45.2% | SNB-19 CNS 11.9% | U251 CNS 16.1% | PC-3 prostate 13.1% | UACC-62 melanoma 24.5% | LOX IMVI melanoma 14.1% | SK-MEL-28 melanoma 54% | SK-MEL-2 melanoma 27.8% | EKVX NSCLC 51.7% | SN12C renal 31.3% | UO-31 renal 39.3% | TK-10 renal 52.5% | ACHN renal 18.2% | CAKI-1 renal 42% | MOLT-4 leukemia 13.2%

COc1ccc(/C=C/c2nc(Nc3ccc(S(=O)(=O)Nc4nc(C)cc(C)n4)cc3)c3ccccc3n2)cc1
inactive: HCT-15 colon 50.5% | HT29 colon 62.2% | SNB-75 CNS 85.7% | SNB-19 CNS 75.6% | U251 CNS 69.7% | PC-3 prostate 77.5% | SK-MEL-5 melanoma 61.1% | UACC-62 melanoma 20.8% | LOX IMVI melanoma 26.3% | SK-MEL-28 melanoma 87.4% | SK-MEL-2 melanoma 75.2% | EKVX NSCLC 72% | SN12C renal 76.8% | UO-31 renal 51.8% | TK-10 renal 71.1% | ACHN renal 57.7% | CAKI-1 renal 53.1% | CCRF-CEM leukemia 61.5% | MOLT-4 leukemia 65.7%

N/C(=N\C(N)=N\c1nc2ccccc2s1)c1ccnc(Br)c1
active: SNB-75 CNS -13.2% | SK-MEL-2 melanoma 7.48%
inactive: HCT-15 colon 19.6% | HT29 colon 10.2% | SNB-19 CNS 39.1% | U251 CNS 26.3% | PC-3 prostate 35.3% | SK-MEL-5 melanoma 27.1% | UACC-62 melanoma 27.7% | LOX IMVI melanoma 33.8% | SK-MEL-28 melanoma 57.2% | EKVX NSCLC 82.6% | SN12C renal 40.5% | UO-31 renal 33.1% | TK-10 renal 82.2% | ACHN renal 27.6% | CAKI-1 renal 25.4% | CCRF-CEM leukemia 21.3% | MOLT-4 leukemia 34%

N#Cc1cccc(-c2ccc3c(c2)NC(=O)/C3=C\c2ccc[nH]2)c1
inactive: HCT-15 colon 14.3% | HT29 colon 53.7% | SNB-75 CNS 58.2% | SNB-19 CNS 91.2% | U251 CNS 92.8% | PC-3 prostate 70.2% | SK-MEL-5 melanoma 36.6% | UACC-62 melanoma 42.7% | LOX IMVI melanoma 66.1% | SK-MEL-28 melanoma 83.5% | SK-MEL-2 melanoma 81.2% | EKVX NSCLC 25.2% | SN12C renal 87.6% | UO-31 renal 65.6% | TK-10 renal 32.3% | ACHN renal 57.8% | CAKI-1 renal 51.8% | CCRF-CEM leukemia 69.7% | MOLT-4 leukemia 68.2%

Cc1ccc(-n2nc3c(c(C#N)c2=O)CC(c2ccccc2[N+](=O)[O-])C([N+](=O)[O-])=C3O)cc1 (stereo not given)
inactive: HCT-15 colon 84.1% | HT29 colon 113% | SNB-75 CNS 80.1% | SNB-19 CNS 92.3% | U251 CNS 91.3% | PC-3 prostate 88.3% | SK-MEL-5 melanoma 87.5% | UACC-62 melanoma 78.3% | LOX IMVI melanoma 82.9% | SK-MEL-28 melanoma 98.4% | SK-MEL-2 melanoma 98.8% | EKVX NSCLC 77.1% | SN12C renal 91.8% | UO-31 renal 61.8% | TK-10 renal 115% | ACHN renal 86.4% | CAKI-1 renal 77.4% | CCRF-CEM leukemia 88.2% | MOLT-4 leukemia 87.6%

Nc1c(C(=O)Nc2cccc3cnccc23)sc2nc3c(cc12)C(=O)CCC3
inactive: HCT-15 colon 70.9% | HT29 colon 79.9% | SNB-75 CNS 88.5% | SNB-19 CNS 66.6% | U251 CNS 95.7% | PC-3 prostate 75.9% | SK-MEL-5 melanoma 47.6% | UACC-62 melanoma 43.1% | LOX IMVI melanoma 91.6% | SK-MEL-28 melanoma 85.1% | SK-MEL-2 melanoma 77.2% | EKVX NSCLC 91.6% | SN12C renal 89.2% | UO-31 renal 81.8% | TK-10 renal 104% | ACHN renal 101% | CAKI-1 renal 77.8% | CCRF-CEM leukemia 64.6% | MOLT-4 leukemia 102%

COc1cc(NC(C)CCCNC(=O)CCC(=O)NCCCNCCCCCCCCNCCCNC(=O)CCC(=O)NCCCC(C)Nc2cc(OC)cc3cccnc23)c2ncccc2c1 (stereo not given)
inactive: HCT-15 colon 108% | HT29 colon 67.5% | SNB-75 CNS 54.2% | SNB-19 CNS 57.9% | U251 CNS 35.1% | PC-3 prostate 77.6% | SK-MEL-5 melanoma 97.1% | UACC-62 melanoma 84.2% | LOX IMVI melanoma 35.7% | SK-MEL-28 melanoma 78.1% | SK-MEL-2 melanoma 78.4% | EKVX NSCLC 79.6% | SN12C renal 42.9% | UO-31 renal 91.4% | TK-10 renal 82.6% | ACHN renal 88.9% | CAKI-1 renal 95.1% | CCRF-CEM leukemia 58.9% | MOLT-4 leukemia 76.4%

COC(=O)CNC(=O)[C@]12CCC(C)(C)C[C@H]1C1=CC[C@@H]3[C@@]4(C)Cc5c([nH]c6ccccc56)C(C)(C)[C@@H]4CC[C@@]3(C)[C@]1(C)CC2
inactive: HCT-15 colon 87.7% | HT29 colon 81% | SNB-75 CNS 87.6% | SNB-19 CNS 92.2% | U251 CNS 82.3% | PC-3 prostate 74.4% | SK-MEL-5 melanoma 98.1% | UACC-62 melanoma 81.7% | LOX IMVI melanoma 94% | SK-MEL-28 melanoma 96.7% | SK-MEL-2 melanoma 77.3% | EKVX NSCLC 88.6% | SN12C renal 89.8% | UO-31 renal 65.3% | TK-10 renal 90.3% | ACHN renal 49.1% | CAKI-1 renal 71.2% | CCRF-CEM leukemia 87.3% | MOLT-4 leukemia 63.6%

COc1cc2nc(-c3ccc(Cl)cc3)cc(OCCCN3CCCC3)c2cc1OC
inactive: HCT-15 colon 20.4% | HT29 colon 23.8% | SNB-19 CNS 67.9% | U251 CNS 54.4% | PC-3 prostate 41.9% | SK-MEL-28 melanoma 63.7% | SK-MEL-2 melanoma 71.1% | EKVX NSCLC 65.8% | SN12C renal 37.9% | UO-31 renal 42.3% | TK-10 renal 101% | ACHN renal 35.5% | CCRF-CEM leukemia 44.6% | MOLT-4 leukemia 40.4%
active: SNB-75 CNS 8.25% | SK-MEL-5 melanoma -8.4% | UACC-62 melanoma -66.1% | LOX IMVI melanoma -32.7% | CAKI-1 renal 3.85%

CNC(=O)c1cc(Cn2nc(C)c(NC(=O)Nc3ccc(Cl)c(C(F)(F)F)c3)c2C)ccn1
inactive: HCT-15 colon 98% | HT29 colon 92.4% | SNB-75 CNS 68% | SNB-19 CNS 103% | U251 CNS 86.7% | PC-3 prostate 79.4% | SK-MEL-5 melanoma 91.8% | UACC-62 melanoma 93.7% | LOX IMVI melanoma 98% | SK-MEL-28 melanoma 107% | SK-MEL-2 melanoma 82.3% | EKVX NSCLC 102% | SN12C renal 98.6% | UO-31 renal 90.5% | TK-10 renal 103% | ACHN renal 97.9% | CAKI-1 renal 93.6% | CCRF-CEM leukemia 92.1% | MOLT-4 leukemia 90.8%

NC1[C@H](c2c[nH]c3ccccc23)c2c([nH]c3ccccc23)[C@H]1c1c[nH]c2ccccc12 (stereo not given in full)
inactive: HCT-15 colon 84.8% | HT29 colon 97.6% | SNB-75 CNS 97.2% | SNB-19 CNS 95.2% | U251 CNS 100% | PC-3 prostate 78.3% | SK-MEL-5 melanoma 85.2% | UACC-62 melanoma 72.5% | LOX IMVI melanoma 90.1% | SK-MEL-28 melanoma 103% | SK-MEL-2 melanoma 98.2% | EKVX NSCLC 85.1% | SN12C renal 88.9% | UO-31 renal 80.2% | TK-10 renal 119% | ACHN renal 88% | CAKI-1 renal 84.8% | CCRF-CEM leukemia 94.5% | MOLT-4 leukemia 80.6%

CCc1c(Cl)nc(N)nc1Nc1ccc(C)c(C)c1
inactive: HCT-15 colon 55.7% | HT29 colon 102% | SNB-75 CNS 93.5% | SNB-19 CNS 96.2% | U251 CNS 88.1% | PC-3 prostate 95.8% | SK-MEL-5 melanoma 92.9% | UACC-62 melanoma 92.8% | LOX IMVI melanoma 85.7% | SK-MEL-28 melanoma 103% | SK-MEL-2 melanoma 99.3% | EKVX NSCLC 89.2% | SN12C renal 99.9% | UO-31 renal 90.8% | TK-10 renal 103% | ACHN renal 99.7% | CAKI-1 renal 86.5% | CCRF-CEM leukemia 100% | MOLT-4 leukemia 94.4%
